Values joined by “and” are separate entries in the source; they are usually repeats but may differ in a detail not shown here. Equal entries are not always repeated. Out of some 5,500 compounds screened, about 2,000 (36%) were called active. Another 18% or so got no clear call; they are omitted. Rule as the data show it: active = normalized growth mostly below about 0.91 (no sharp cut-off); inconclusive = no clear call, values can overlap the other calls; inactive = mostly above about 0.92. Some of the results follow.
Experiment: chemical genetic growth profiling, strain panel (AID 1159580);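 also: tested at 20 µM; growth read once vehicle control cultures reached saturation at 30 °C; 1 = growth at the plate median or of vehicle wells; lower values mean less growth of the strain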
Settings: S. cerevisiae deletion strains, growth OD

Measured: normalized growth

CCN(CC)CCOC(=O)C1(C2CCCCC2)CCCCC1
inactive: locus YJR066W, strain TOR1, hits give low values 0.951 | locus YJR075W, strain HOC1, hits give low values 0.952 and 0.974 | locus YKL009W, strain mrt4, hits give low values 0.971 | locus YKL068W, hits give low values 0.992 | locus YKL085W, strain MDH1 (second series), hits give low values 0.963 | locus YKL085W, strain MDH1, hits give low values 0.963 | locus YKL160W, strain elf1, hits give low values 1.01 | locus YKR001C, strain vps1, hits give low values 1 | locus YKR026C, strain gcn3, hits give low values 0.982 | locus YKR091W, strain srl3, hits give low values 0.978 | locus YLL001W, strain dnm1, hits give low values 0.998 | locus YLL026W, hits give low values 0.997 | locus YLL041C, strain sdh2, hits give low values 0.987 | locus YLR027C, strain aat2, hits give low values 0.994 | locus YLR039C, strain RIC1, hits give low values 1.3 | locus YLR058C, strain SHM2, hits give low values 0.985 | locus YLR102C, strain apc9, hits give low values 0.987 | locus YLR113W, strain HOG1, hits give low values 1.05 | locus YLR221C, strain rsa3, hits give low values 0.952 | locus YLR258W, strain gsy2, hits give low values 0.955 | locus YLR262C, strain YPT6 (second series), hits give low values 1.04 | locus YLR262C, strain YPT6, hits give low values 1.25 | locus YLR268W, strain sec22, hits give low values 0.965 | locus YLR320W, strain mms22, hits give low values 0.93 | locus YLR330W, strain CHS5, hits give low values 0.999 | locus YLR342W, strain FKS1 (second series), hits give low values 0.905 | locus YLR342W, strain FKS1, hits give low values 0.983 | locus YLR357W, strain rsc2, hits give low values 0.965 | locus YLR370C, strain arc18, hits give low values 0.979 | locus YLR371W, strain rom2, hits give low values 0.973 | locus YLR384C, strain iki3, hits give low values 0.993 | locus YLR418C, strain cdc73, hits give low values 0.847 | locus YML016C, strain PPZ1, hits give low values 0.997 | locus YML032C, strain rad52, hits give low values 0.966 | locus YML120C, strain ndi1, hits give low values 0.985 | locus YML124C, strain tub3, hits give low values 0.984 | locus YMR058W, strain fet3, hits give low values 0.983 | locus YMR078C, strain ctf18, hits give low values 0.978 | locus YMR125W, strain sto1, hits give low values 0.946 | locus YMR129W, hits give low values 0.972 | locus YMR205C, strain PFK2, hits give low values 0.985 | locus YMR223W, strain ubp8, hits give low values 0.932 | locus YMR231W, strain pep5, hits give low values 0.985 | locus YMR263W, strain SAP30, hits give low values 0.984 and 1 | locus YMR307W, strain GAS1, hits give low values 1.23 and 1.02 | locus YNL067W, strain RPL9B, hits give low values 0.979 | locus YNL071W, strain lat1, hits give low values 0.951 | locus YNL128W, strain TEP1, hits give low values 1.02 | locus YNL153C, strain GIM3, hits give low values 0.966 and 0.991 | locus YNL175C, strain NOP13, hits give low values 1.02 | locus YNL183C, strain NPR1, hits give low values 0.995 | locus YNL197C, strain WHI3, hits give low values 1.06 | locus YNL209W, strain ssb2, hits give low values 0.947 | locus YNL224C, strain SQS1, hits give low values 1.01 | locus YNL233W, strain BNI4, hits give low values 0.962 | locus YNL248C, strain rpa49, hits give low values 0.948 | locus YNL250W, strain rad50, hits give low values 0.979 | locus YNL271C, strain bni1, hits give low values 0.973 | locus YNL298W, strain CLA4, hits give low values 1 | locus YNL307C, strain MCK1, hits give low values 0.968 | locus YNL322C, strain KRE1 (second series), hits give low values 0.979 | locus YNR049C, strain mso1, hits give low values 0.979 | locus YNR052C, strain pop2, hits give low values 0.961 | locus YOL012C, strain htz1 0.807 | locus YOL147C, strain pex11, hits give low values 0.99 | locus YOR001W, strain rrp6, hits give low values 1.01 | locus YOR061W, strain CKA2, hits give low values 1 | locus YOR069W, strain VPS5, hits give low values 0.994 | locus YOR070C, strain gyp1, hits give low values 0.968 | locus YOR080W, strain dia2, hits give low values 0.982 | locus YOR083W, strain WHI5 (second series), hits give low values 1.02 | locus YOR083W, strain WHI5, hits give low values 0.965 | locus YOR106W, strain vam3, hits give low values 1 | locus YOR136W, strain idh2, hits give low values 0.998 | locus YOR144C, strain elg1, hits give low values 0.997 | locus YOR184W, strain ser1, hits give low values 0.992 | locus YOR231W, strain MKK1, hits give low values 1.04 | locus YOR265W, strain rbl2, hits give low values 0.991 | locus YOR270C, strain vph1, hits give low values 0.85 | locus YOR290C, strain snf2, hits give low values 0.939 | locus YOR316C, strain cot1, hits give low values 0.992 | locus YPL051W, strain arl3, hits give low values 0.984 | locus YPL055C, strain LGE1, hits give low values 0.986 | locus YPL078C, strain atp4, hits give low values 1.01 | locus YPL106C, strain sse1, hits give low values 0.939 | locus YPL240C, strain hsp82, hits give low values 0.984 | locus YPL241C, strain CIN2, hits give low values 0.998 | locus YPL256C, strain CLN2, hits give low values 1.05 | locus YPR119W, strain clb2, hits give low values 0.99 | locus YPR141C, strain kar3, hits give low values 0.993 | locus YPR163C, strain tif3, hits give low values 0.988 | locus YPR167C, strain met16, hits give low values 0.983 | strain wtn01, hits give low values 0.957

Reference: PubChem BioAssay AID1159580 (chemical genetic matrix, 2015)
